From PubChem BioAssay (NCI)
Several values for one entry are separate records, joined by “and”; a condition that tells them apart may be missing. Identical values can stand only once. The panel holds about 79,000 compounds, 15% with a hit somewhere; the sample as a whole holds those more often. Some structures have more than one record in an assay (separate samples or runs), and their calls can disagree. Activity calls are given as the source filed them. Rule as the data show it: active = growth inhibition above about 70%; inactive = the rest.

test: NCI Yeast Anticancer Drug Screen. Data for the mlh1 rad18 strain (AID 175); details: S. cerevisiae mlh1 rad18 strain growth inhibition; at 50.0 µM; stronger effect = higher value
Summary of the method: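 Vehicle-treated cultures served as the reference for growth inhibition in a yeast strain carrying DNA damage repair alterations exposed to each compound.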

Structure (SMILES) | growth inhibition
CC(C)OC(=S)S.[Cu+2] | 2.4% (inactive)
CC1=CC(C(=O)O)P(C)(=O)C1 (stereo not drawn) | -10.3% (inactive)
C[CH2][Sn]([CH2]C)([n]1c(C)nc2ccccc21)[n]1c(C)nc2ccccc21 | -12.8% (inactive)
CCC[As](=O)(O)CC(C)C | -3.75% (inactive)
C1CC[N-]CC1.C1CC[N-]CC1.[Cl][Pd][Cl] | 15.4% (inactive)
O=C(O)c1ccccc1 | -38.4% (inactive) and 10.8% (inactive)
O=C(CCl)Oc1ccccc1Cl | -31.6% (inactive)
N#CCCCBr | 11.8% (inactive)
CCCCOCN(COCCCC)C(C)Cc1ccccc1 (stereo not drawn) | -21.8% (inactive)
CC(O)CN(CCN(CC(C)O)CC(C)O)CC(C)O.O=[N+]([O-])O.[Cu+2] (stereo not drawn) | 5.15% (inactive)
CC1CCC(OC(=O)CCl)CC1 (stereo not drawn) | -8.75% (inactive)
O=[N+]([O-])c1ccc(CCl)cc1 | 26.6% (inactive)
CCN(CC)CCN(Cc1ccccc1)C(=O)C(O)(c1ccccc1)c1ccccc1 | -24.6% (inactive)
[Cl][Sn]([Cl])([c]1ccccc1)[c]1ccccc1 | 51% (inactive) and 97.2% (active)
O=NN1CCNCC1 | 8.2% (inactive) and -2.55% (inactive)
C=C(C)C(=O)OCC12CCC(C)=CC1OC1C(=O)C(OC(=O)C(=C)C)C2(C)C12CO2 (stereo not drawn) | -34% (inactive)
OCCN=Cc1ccccc1O.OCCN=Cc1ccccc1O.[Ni] | 18.4% (inactive)
CN1C(=O)C2(Cc3cn(C45CC67SSC(CO)(C(=O)N6C4Nc4ccccc45)N(C)C7=O)c4ccccc34)SSC1(CO)C(=O)N2C (stereo not drawn) | 89.8% (active)
COC(=O)C1(C(=O)OC)ON1C(C)(C)C (stereo not drawn) | -11.6% (inactive)
Oc1c(Cl)cc(Cl)cc1C1N(Cc2ccc(N(CCCl)CCCl)cc2)CCCN1Cc1ccc(N(CCCl)CCCl)cc1 | 41.5% (inactive)
CCCCN(CCCC)CC(O)c1ccc(Cl)c(Cl)c1 (stereo not drawn) | 7.75% (inactive)
COP(=O)(NC(C)=O)OC | -1.55% (inactive)
CCOC(=O)C[CH2][Sn]([Cl])([Cl])[Cl] | 20.9% (inactive)
